p97 inhibitor: blocks human p97 ATPase activity | AID 1481 | recombinant p97 ATPase, Kinase-Glo ATP luminescence, 3 h | inhibition, % at 8 µM | actives 0.42% (n = 220,000); in the data active = inhibition above about 15%
HDAC3 inhib: blocks human histone deacetylase 3; O15379; recombinant HDAC3, fluorogenic peptide/trypsin coupled, fluorescence; inhibition, % at 8.3 µM; actives 0.15% (n = 320,000); AID 2718; in the data active = inhibition above about 26%, passing the limit was not always enough; inconclusive = no clear call, values can overlap the other calls
Target sequence (O15379 whole entry, looked up): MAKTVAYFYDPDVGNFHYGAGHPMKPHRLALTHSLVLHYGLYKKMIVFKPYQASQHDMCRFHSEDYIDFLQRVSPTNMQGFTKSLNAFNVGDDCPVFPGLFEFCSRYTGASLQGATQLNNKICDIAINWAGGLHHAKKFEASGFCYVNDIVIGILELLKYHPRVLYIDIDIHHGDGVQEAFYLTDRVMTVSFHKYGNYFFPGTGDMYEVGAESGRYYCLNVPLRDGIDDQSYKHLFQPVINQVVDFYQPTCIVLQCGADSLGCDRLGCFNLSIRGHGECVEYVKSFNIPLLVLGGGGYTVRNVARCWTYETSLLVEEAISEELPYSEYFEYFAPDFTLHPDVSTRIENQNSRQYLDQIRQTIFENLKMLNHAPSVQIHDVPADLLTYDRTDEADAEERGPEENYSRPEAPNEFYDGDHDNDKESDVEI
UBC9 SUMO inh: inhibitors of human SUMOylation (UBC9); P63279; HTRF SUMOylation assay, SAE1/SAE2 + UBC9, in vitro; inhibition, % at 35 µM; AID 2006; actives 0.36% (n = 290,000); in the data active = inhibition above about 50%, passing the limit was not always enough; inconclusive = no clear call, values can overlap the other calls
G6PDH counter: L. mesenteroides G6PDH inhibition counter-screen | Purified L. mesenteroides G6PDH, diaphorase/resazurin coupled fluorescence, 45 min | actives 0.12% (n = 200,000) | inhibition, % at 5 µM; in the data active = inhibition above about 50%
PfM18AAP inh-1: blocks P. falciparum M18 aspartyl aminopeptidase; recombinant PfM18AAP, H-Glu-NHMec fluorogenic cleavage; actives 1.2% (n = 290,000); inhibition, % at 7.35 µM;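 active = inhibition above the campaign mean inhibition over all tested compounds plus 3 SD, cut at about 28% in these data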
PHOSPHO1 block: blocks human PHOSPHO1 phosphatase activity. Q8TCT1. recombinant PHOSPHO1, absorbance phosphatase assay. inhibition, % at 13.3 µM. actives 1.1% (n = 290,000); in the data active = inhibition above about 60%
Target sequence (Q8TCT1 whole entry, looked up): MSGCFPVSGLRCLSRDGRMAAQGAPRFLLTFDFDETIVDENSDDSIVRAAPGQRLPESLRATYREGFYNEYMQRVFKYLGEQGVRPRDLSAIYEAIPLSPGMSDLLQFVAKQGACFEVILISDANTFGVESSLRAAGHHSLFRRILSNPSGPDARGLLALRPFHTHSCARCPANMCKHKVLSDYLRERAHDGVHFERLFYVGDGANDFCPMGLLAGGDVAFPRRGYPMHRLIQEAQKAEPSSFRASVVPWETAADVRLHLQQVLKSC
PfM18AAP inh-2: confirmation of Plasmodium falciparum M18 aspartyl aminopeptidase inhibitors. shares compounds with PfM18AAP inh-1. recombinant PfM18AAP, H-Glu-NHMec fluorogenic cleavage. inhibition, % at 7.35 µM. actives 28% (n = 2,400);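 active = mean inhibition over replicate wells above the hit cutoff set for the earlier primary screen, cut at about 29% in these data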
CTSL1 confirm: counter-screen for PFM18AAP inhibitors: confirmation of human cathepsin L inhibitors | AID 2178 | inhibition, % at 5.96 µM | 2,400 tested, under 10 active | shares compounds with PfM18AAP inh-1 | purified cathepsin L1, Z-Leu-Arg-MCA fluorescence;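 active = average inhibition across replicates above the hit cutoff set in the earlier primary screen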
Of the large screens only hits and unclear results are named; the others gave an inactive call (follow-up assays come after a bar, where shown). This is a sample that favours compounds with a hit; in the whole collection about 2.5% have one here.

Cc1ccc(NC(=S)N2CCOCC2)cc1	none
O=[N+]([O-])/C(C=Nc1ccccc1O)=C\Nc1ccccc1O	PfM18AAP inh-1 34 (no result: HDAC3 inhib, G6PDH counter) | PfM18AAP inh-2 inactive | CTSL1 confirm inactive
CCS(=O)(=O)c1ccc2c(c1)N(S(=O)(=O)c1ccc(Cl)cc1)CC(C(=O)O)O2 (centres undefined)	none
O=C(COC(=O)c1ccc(Cl)nc1)NCCc1ccc(F)cc1	none (no result: p97 inhibitor, UBC9 SUMO inh, G6PDH counter, PfM18AAP inh-1, PHOSPHO1 block)
CCC(=O)NC1=C(NC(C)c2ccccc2)C(=O)c2ccccc2C1=O (centres undefined)	none
Cc1nn(CCc2n[nH]c(=S)n2-c2ccc(F)c(Cl)c2)c(C)c1[N+](=O)[O-]	none
COc1cccc(C(=O)NNC(=O)Cc2csc(N)n2)c1	PfM18AAP inh-1 36 | PfM18AAP inh-2 inactive | CTSL1 confirm inactive
c1ccc2[nH]c(CN3CCOCC3)nc2c1	none
Oc1ccc(N2CCN(Cc3nc4ccccc4[nH]3)CC2)cc1	PfM18AAP inh-1 42 (no result: p97 inhibitor, G6PDH counter) | PfM18AAP inh-2 inactive | CTSL1 confirm inactive
CNC(=S)NNC(=O)c1c(C)nc2cc(C)ccn12	PfM18AAP inh-1 47 (no result: G6PDH counter) | PfM18AAP inh-2 inactive | CTSL1 confirm inactive
O=C(O)c1ccc(-n2c(O)c(C=C3N=c4ccccc4=N3)sc2=S)cc1	PfM18AAP inh-1 51 (no result: G6PDH counter) | PfM18AAP inh-2 inactive | CTSL1 confirm inactive
CC(/C=C/c1ccccc1)=N\Nc1nc(C)cc(C)n1	PfM18AAP inh-1 39 | PfM18AAP inh-2 inactive | CTSL1 confirm inactive
Cc1ccc(-c2nc(N/N=C/c3cccnc3)c3ccccc3n2)cc1	PfM18AAP inh-1 43 | PfM18AAP inh-2 inactive | CTSL1 confirm inactive
Oc1ccc(N2CCN(CC(O)c3ccccc3)CC2)cc1 (centres undefined)	PfM18AAP inh-1 51 (no result: p97 inhibitor, G6PDH counter) | PfM18AAP inh-2 inactive | CTSL1 confirm inactive
COc1ccc(-n2nc3c(c2NC(=O)C(C)Oc2ccccc2)CS(=O)C3)cc1 (centres undefined)	none (no result: p97 inhibitor, G6PDH counter)
O=C(/C=C1\SC(=O)NC1=O)Nc1ccc(C(=O)O)cc1	PfM18AAP inh-1 36 (no result: G6PDH counter) | PfM18AAP inh-2 inactive | CTSL1 confirm inactive
COC(=O)[C@@]1(Cc2ccc(F)cc2)[C@H]2c3cc(C(=O)N4CCCC4)n(CCc4ccc(O)c(O)c4)c3C[C@H]2CN1C(=O)c1ccccc1	PfM18AAP inh-1 75 | PfM18AAP inh-2 49 | CTSL1 confirm inactive
N#CC1=C(N)OC2=C(C(=O)CC(c3ccccc3)C2)C1c1ccc2c(c1)OCO2 (centres undefined)	none
COc1ccc(CCn2c(C)cc(C(=O)CSc3nnnn3-c3ccccc3)c2C)cc1OC	none
COc1ccc(-n2c(=S)[nH]c3[nH]ncc3c2=O)cc1	PfM18AAP inh-1 46 (no result: G6PDH counter) | PfM18AAP inh-2 inactive | CTSL1 confirm inactive
Cc1ccc(-c2ccc(/C=N/c3ncn[nH]3)o2)cc1Cl	PfM18AAP inh-1 37 | PfM18AAP inh-2 43 | CTSL1 confirm inactive
O=C(CC(=O)N/N=C/c1ccc(O)cc1)N/N=C/c1ccc(O)cc1	none (no result: G6PDH counter)
O=C(c1ccccc1)c1c(-c2ccccc2)[nH]n(-c2ccccc2)c(=O)c1=O	none (no result: p97 inhibitor, UBC9 SUMO inh, G6PDH counter, PfM18AAP inh-1, PHOSPHO1 block)
O=S(=O)(O/N=C1\CCCc2ccccc21)c1ccccc1	none
COc1cc(C2C(C(=O)c3cccs3)=C(O)C(=O)N2c2cc(C)on2)ccc1O (centres undefined)	PfM18AAP inh-1 55 | PfM18AAP inh-2 inactive | CTSL1 confirm inactive
CC(C)(C)C1CCC(=NNc2ncc(C(F)(F)F)cc2Cl)CC1 (centres undefined)	PfM18AAP inh-1 33 | PfM18AAP inh-2 inactive | CTSL1 confirm inactive
Cc1sc(NC(=O)C2CCCO2)c(C(N)=O)c1C (centres undefined)	PfM18AAP inh-1 37 | PfM18AAP inh-2 inactive | CTSL1 confirm inactive
CCCCCC(=O)NNC(=S)NC(=O)c1cccc([N+](=O)[O-])c1	PfM18AAP inh-1 35 | PfM18AAP inh-2 inactive | CTSL1 confirm inactive
Oc1ccc2ccccc2c1C1Nc2cccc3cccc(c23)N1	UBC9 SUMO inh inconclusive
CCC(Cc1ccccc1)NC(=O)CCc1ccccc1 (centres undefined)	none (no result: p97 inhibitor, G6PDH counter, PHOSPHO1 block)
O=C(Cn1cnc([N+](=O)[O-])n1)c1ccc(O)c(O)c1	PfM18AAP inh-1 38 (no result: p97 inhibitor, G6PDH counter) | PfM18AAP inh-2 inactive | CTSL1 confirm inactive
Cc1cccc(C(=O)NC(=S)NNC(=O)Cc2ccccc2)c1	PfM18AAP inh-1 38 | PfM18AAP inh-2 inactive | CTSL1 confirm inactive
COc1cc(OC)cc(C(=O)Nc2ccc(C(=O)Nc3ccccc3OC)cc2)c1	none (no result: p97 inhibitor, UBC9 SUMO inh, G6PDH counter, PfM18AAP inh-1, PHOSPHO1 block)
Nn1c(SCC(=O)NC2CCCCC2)nnc1-c1ccccc1F	none (no result: p97 inhibitor, UBC9 SUMO inh, G6PDH counter, PfM18AAP inh-1, PHOSPHO1 block)
O=C(NNC(=S)NC(=O)c1cccnc1)c1ccc(Cl)cc1	PfM18AAP inh-1 39 | PfM18AAP inh-2 inactive | CTSL1 confirm inactive
COC(=O)Cc1sc(-c2ccccn2)nc1-c1ccccc1	PfM18AAP inh-1 33 | PfM18AAP inh-2 inactive | CTSL1 confirm inactive
Fc1cccc(C[n+]2csc3ccccc32)c1	PfM18AAP inh-1 34 | PfM18AAP inh-2 inactive | CTSL1 confirm inactive
Cc1ccc2c(c1)N(CC(=O)NCc1cccnc1)C(=O)CO2	PfM18AAP inh-1 81 | PfM18AAP inh-2 inactive | CTSL1 confirm inactive
Clc1cnc(N/N=C/c2cccs2)c(Cl)c1	none
Cc1nn(C)cc1-c1n[nH]c(=S)n1-c1ccc(F)cc1	PfM18AAP inh-1 35 | PfM18AAP inh-2 inactive | CTSL1 confirm inactive
COc1cc2cc(NC(C)=O)cc(NCc3ccccc3)c2cc1OC	none (no result: p97 inhibitor, G6PDH counter)
COc1cc(OC)c(OC)cc1CN1CCN(Cc2ccc(SC)cc2)CC1	none
COC(=O)c1ccccc1NCc1cc(=O)oc2cc(O)c(O)cc12	PfM18AAP inh-1 34 (no result: p97 inhibitor, G6PDH counter) | PfM18AAP inh-2 inactive | CTSL1 confirm inactive
O=C1Nc2ccccc2C(=O)N2C[C@@H](O)C[C@H]12	none (no result: p97 inhibitor, G6PDH counter)
NC(=O)c1ccc(N2CCN(c3ccccc3O)CC2)c([N+](=O)[O-])c1	PfM18AAP inh-1 36 | PfM18AAP inh-2 inactive | CTSL1 confirm inactive
O=C(CCc1nnc2ccc(NCc3ccco3)nn12)Nc1ccccc1F	PfM18AAP inh-1 48 (no result: p97 inhibitor, G6PDH counter) | PfM18AAP inh-2 inactive | CTSL1 confirm inactive
O=C(N/N=C/c1ccc(O)c(O)c1)N/N=C/c1ccc(O)c(O)c1	PfM18AAP inh-1 80 (no result: p97 inhibitor, UBC9 SUMO inh, G6PDH counter) | PfM18AAP inh-2 64 | CTSL1 confirm inactive
O=C(CSc1nnc(-c2ccccc2Br)o1)Nc1nncs1	PfM18AAP inh-1 44 | PfM18AAP inh-2 inactive | CTSL1 confirm inactive
O=C(Cn1nc(-c2ccccc2)c2ccccc2c1=O)Nc1ccc(O)cc1	none (no result: G6PDH counter)
CC(C)(C)OC(=O)[C@H](Cc1ccccc1)NC(=O)c1nc[nH]c1C(=O)NCCCCCN	none (no result: p97 inhibitor, UBC9 SUMO inh, G6PDH counter, PfM18AAP inh-1, PHOSPHO1 block)
COc1cc(/C=N/n2c(-c3ccccc3)n[nH]c2=S)cc(OC)c1O	PfM18AAP inh-1 32 (no result: G6PDH counter) | PfM18AAP inh-2 inactive | CTSL1 confirm inactive

Screens (PubChem BioAssay)
